The panel holds about 79,000 compounds, 15% with a hit somewhere; the sample as a whole holds those more often. Values without a mark were called inactive. The source made the active and inactive calls. No stated cut-off is given here; in the data, active means growth inhibition above about 70%; inactive means the rest.
Key:
[1] = NCI Yeast Anticancer Drug Screen. Data for the rad50 strain (AID 155);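 further: 0% = growth of vehicle-only cultures of the same strain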; conditions: S. cerevisiae rad50 strain growth inhibition; at 50.0 µM; hits give high values
Summary of the method: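 Yeast carrying a defined DNA repair defect were exposed to test compounds, and growth was compared with vehicle-treated controls to give percent inhibition.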

[2] = NCI Yeast Anticancer Drug Screen. Data for the mec2-1 strain (AID 157); conditions: S. cerevisiae mec2-1 strain, at 50.0 µM, hits give high values
Summary of the method: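 Test agents were screened against the mec2-1 yeast strain, with defined DNA repair or cell cycle alteration. Growth was scored as inhibition against vehicle-only controls.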

[3] = NCI Yeast Anticancer Drug Screen. Data for the sgs1 mgt1 strain (AID 161);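 further: 0% = growth of cultures given vehicle only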; conditions: S. cerevisiae sgs1 mgt1 strain, at 50.0 µM, hits give high values
Summary of the method: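 Test agents were incubated with a DNA-repair-mutant yeast strain. Growth was then read and compared against vehicle-treated controls.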

[4] = NCI Yeast Anticancer Drug Screen. Data for the cln2 rad14 strain (AID 165);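 further: 0% = growth equal to vehicle treated cultures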; conditions: S. cerevisiae cln2 rad14 strain, at 50.0 µM, hits give high values
Summary of the method: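 Growth of compound-exposed yeast (cln2 rad14 genotype) measured and expressed as inhibition relative to vehicle.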

[5] = NCI Yeast Anticancer Drug Screen. Data for the bub3 strain (AID 167); conditions: S. cerevisiae bub3 mutant strain, at 50.0 µM, hits give high values
Summary of the method: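 Compounds were applied to a genetically altered yeast strain carrying a cell-cycle control defect. Growth inhibition was scored against vehicle-treated controls.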

[6] = NCI Yeast Anticancer Drug Screen. Data for the mlh1 rad18 strain (AID 175); conditions: S. cerevisiae mlh1 rad18 strain growth inhibition; at 50.0 µM; hits give high values
Summary of the method: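 In this whole-cell yeast screen, a strain with altered DNA damage repair is challenged with compound, and its growth is measured against matched vehicle-treated controls.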

Compound | growth inhibition [1] | growth inhibition [2] | growth inhibition [3] | growth inhibition [4] | growth inhibition [5] | growth inhibition [6]
CCCCCCCCCCCCCCCC(C)O (stereo not given) | -45.8% | -35.8% | -20.1% | -35.6% | -43.5% | -34.8%
COc1ccc(C(O)c2ccc(C)cc2)cc1 (stereo not given) | -14.1% | -4.2% | -43% | -27.6% | -27.4% | -17.3%
O=C1NC(Nc2ccccc2)=NC(C(F)(F)F)(C(F)(F)F)N1 | -1.5% | 1.1% | 36% | 32.5% | 39.6% | -8%
Cc1ccc2c(CC(=O)O)cc(=O)oc2c1 | 7.35% | -6.35% | -7.95% | 0.9% | -0.3% | -9.35%
Cc1ccc(/C=C(/C#N)C(N)=O)cc1 | 11.2% | 0.05% | 21.4% | 17.6% | 12.5% | 29.9%
O=C(Nc1nc2ncn(CCI)c2c(=O)[nH]1)c1ccccc1 | -8.3% | 6.55% | 6.1% | -1.4% | 6.7% | -14.3%
Nc1ccc2cc(S(=O)(=O)O)cc(S(=O)(=O)O)c2c1 | 39.3% | -5.2% | 6.6% | -18.9% | -0.15% | 31.8%
COC(=O)CN(C(=O)c1ccc(OC(C)=O)cc1)c1ccccc1 | 4.25% | 23.3% | -6.7% | 9.1% | 3.45% | -28.1%
COC(=O)C1=C(C)C=C(N2CCOCC2)C(C(=O)OC)C1c1ccccc1 (stereo not given) | -0.85% | -16.2% | -11.4% | -3.1% | -1.55% | 9%
CC1(C)CC(NC(=O)C(C)(C)Oc2ccc(Cl)cc2)CC(C)(C)N1 | 32.5% | 6% | 25.9% | -12% | 9.15% | 25.8%
Cc1cc(N(CCC#N)CCC#N)ccc1/C=C(\NC(=O)/C=C/c1ccccc1)C(=O)Nc1ccccc1Cl | 32.3% | 13.8% | 42.1% | 9.7% | 1.2% | 14.9%
O=C1c2ccccc2C(=O)N1C1Nc2ccccc2N1 | 20% | 10.6% | 9.3% | -0.1% | 16.7% | 14.8%
CCOC(=O)C12CCCCC1=CC1(CC2)SCCS1 (stereo not given) | -0.45% | -9.95% | -30.5% | -1.35% | 4.55% | -15.6%
CC(Oc1ccc([N+](=O)[O-])cc1)c1ccccc1 (stereo not given) | -21.6% | -0.55% | -3.7% | -37.1% | -23.4% | 1.4%
Cc1ccc(S(=O)(=O)N2CCCSCCN(S(=O)(=O)c3ccc(C)cc3)CCCSCC2)cc1 | -0.25% | -32.5% | -30.2% | -9.4% | -28.6% | -24.4%
O=C(Nc1ccc(Cl)cc1)c1cc2c(cc1Cl)Sc1nccn1S2(=O)=O | -4.85% | -11.7% | -1.65% | -25.4% | 2.35% | 16.9%
CC1(C)C2C=CC1(C)C1(CC2)OCCO1 (stereo not given) | 10.5% | 17.5% | -20.5% | 20.8% | -55.8% | -115%
COc1ccc(NC(N)=O)cc1 | 12.2% | -16.4% | 0.05% | -1.25% | -6.35% | 10.4%
CC1CC2OC(=O)C(C)C2CC2(C)C(OC3OC(CO)C(O)C(O)C3O)OCCC12 (stereo not given) | 11.7% | 2.25% | -17.9% | 4.4% | -6.8% | -49.7%
COc1ccc(NC(=O)CCc2cc(-c3ccc(O)c(OC)c3)nc(NC#N)n2)cc1 | -8.1% | 9% | -37% | 6% | 27.6% | -28.9%

Compound | growth inhibition [1] | growth inhibition [2] | growth inhibition [3] | growth inhibition [4] | growth inhibition [5] | growth inhibition [6]
CC(C)(C)[Si](C)(C)OCC1CCC(n2cnc3c(=O)[nH]cnc32)O1 (stereo not given) | 14.7% | -6.75% | 7.6% | -4.1% | 12.8% | -7.25%
c1ccc(C2=C(c3ccccc3)CSSC2)cc1 | 46.4% | 34.6% | 79.8% (active) | 46.6% | 41.7% | 93.5% (active)
CCc1[nH]c2ccc(C)cc2c1C(=O)c1cccnc1 | 5.3% | -0.15% | 16.4% | 7.2% | 21.3% | 7.6%
O=C(Nc1ccc(F)cc1)c1ccc(Cl)cc1Cl | -7.4% | -28.4% | -9% | 13.7% | -4.2% | -2.35%
Clc1ccc2sc(-n3ccc4ccccc43)nc2c1 | -35.9% | -12.3% | -24.7% | 7.65% | -15.4% | -30.7%
CCOC(=O)CC(C(=O)OCC)c1ccccc1 (stereo not given) | -3.4% | 10.2% | -5.4% | -6.35% | 9.85% | -19.4%
ClC(Cl)(Cl)C(=NNc1ccccc1)C(Cl)(Cl)Cl | -0.1% | 16.4% | 30.4% | 50.5% | 30.6% | 69.5%
O=C1/C(=C/c2ccccc2)N=C(c2ccccc2)N1n1c(-c2ccccc2)nc2ccccc2c1=O | 7.5% | 0.35% | 24.4% | 17.8% | -4.05% | 21.8%
CCc1c(C)c(C#N)c(=S)n(C2OC(COC(C)=O)C(OC(C)=O)C(OC(C)=O)C2OC(C)=O)c1-c1ccccc1 (stereo not given) | 2.55% | 13.1% | 37.6% | 8.25% | 11.1% | 13.6%
CC1(C)CC(Nc2ccc(Nc3ccccc3)cc2)CC(C)(C)N1 | -4.35% | -6.3% | -11.3% | -9.8% | -2.1% | -19.8%
CC(=O)OCc1cc(OC(C)=O)cnc1COC(C)=O | -9.25% | -24.6% | -17.4% | -19.2% | -7.85% | -36.2%
CN(C)Cc1ccc2ccccc2c1CC(O)(c1ccccc1)c1ccccc1 | 26.3% | -2.05% | 9.55% | 2.25% | 0.85% | 7.35%
CCCCCCCCCCCCCCCCCC[N+](CCCC)(CCCC)CCCCCCCCCCCCCCCCCC (tested in a mixture with another compound) | 3.45% | 7.25% | 1.7% | -10% | 1.5% | 4.3%
O=c1c2c3c(sc2nc2n1N=CN(c1ccc(Cl)cc1)C2)CCCC3 | 8.7% | 6% | 7.7% | -5.45% | -4.7% | -32%
CC1C(=NO)C(C)C(c2ccccc2)N(N=O)C1c1ccccc1 (stereo not given) | -12.6% | -20.5% | -6.1% | 3.25% | 0.45% | 26.4%
S=c1o[nH]c(-c2ccccc2)c1C=Nc1ccccc1 | -5.45% | 17.5% | 13.9% | 26.6% | 5.35% | 6.15%
C=C1c2ccccc2C=NN1c1ccccc1 | 19.4% | 4.35% | 13.2% | 4.25% | -8.75% | 1%
CCOc1cc(/C=N/NC(=O)c2ccccc2NC(=O)c2ccccc2)ccc1OC | -21.6% | 2.35% | 17.8% | -4.1% | 5.4% | 5.7%
CCCN(CCC)S(=O)(=O)c1ccc(NC(=O)Oc2ccc([N+](=O)[O-])cc2)cc1 | 42.5% | 18.1% | 33.5% | 29.9% | 5.85% | 34.4%
CCn1c2ccccc2c2cc(N=Nc3cc(N)ccc3N(C)C)ccc21 | -3.35% | -7.85% | -9.1% | -22.3% | -5.05% | -4.6%
